Experimental data reported in PubChem BioAssay (EPA / NIEHS).
Several values for one entry are separate records, joined by “and”; a condition that tells them apart may be missing. Equal entries are not always repeated. Records with an inconclusive call do not appear. Some structures have more than one record in an assay (separate samples or runs), and their calls can disagree. Activity calls are given as the source filed them. How the source made its calls, unless noted: active means hit-call score of the fitted dose curve at least 0.9, where 1 is the maximum; inactive means score below 0.9.

Tests used:
[1] = target: Glucocorticoid receptor (Homo sapiens) (UniProt P04150); assay: ATG_GR_TRANS: Attagene TRANS-FACTORIAL HepG2 Assay for human Glucocorticoid Receptor (GR) (AID 2282978; active means hit-call score of the fitted dose curve at least 0.9, where 1 is the maximum;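 further: activators score as hits since higher reporter transcript over DMSO is fitted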); conditions: HepG2 Attagene TRANS GR reporter, mRNA transcription
Glucocorticoid receptor (Homo sapiens), sequence (P04150 whole entry, looked up, the tested form may be a part): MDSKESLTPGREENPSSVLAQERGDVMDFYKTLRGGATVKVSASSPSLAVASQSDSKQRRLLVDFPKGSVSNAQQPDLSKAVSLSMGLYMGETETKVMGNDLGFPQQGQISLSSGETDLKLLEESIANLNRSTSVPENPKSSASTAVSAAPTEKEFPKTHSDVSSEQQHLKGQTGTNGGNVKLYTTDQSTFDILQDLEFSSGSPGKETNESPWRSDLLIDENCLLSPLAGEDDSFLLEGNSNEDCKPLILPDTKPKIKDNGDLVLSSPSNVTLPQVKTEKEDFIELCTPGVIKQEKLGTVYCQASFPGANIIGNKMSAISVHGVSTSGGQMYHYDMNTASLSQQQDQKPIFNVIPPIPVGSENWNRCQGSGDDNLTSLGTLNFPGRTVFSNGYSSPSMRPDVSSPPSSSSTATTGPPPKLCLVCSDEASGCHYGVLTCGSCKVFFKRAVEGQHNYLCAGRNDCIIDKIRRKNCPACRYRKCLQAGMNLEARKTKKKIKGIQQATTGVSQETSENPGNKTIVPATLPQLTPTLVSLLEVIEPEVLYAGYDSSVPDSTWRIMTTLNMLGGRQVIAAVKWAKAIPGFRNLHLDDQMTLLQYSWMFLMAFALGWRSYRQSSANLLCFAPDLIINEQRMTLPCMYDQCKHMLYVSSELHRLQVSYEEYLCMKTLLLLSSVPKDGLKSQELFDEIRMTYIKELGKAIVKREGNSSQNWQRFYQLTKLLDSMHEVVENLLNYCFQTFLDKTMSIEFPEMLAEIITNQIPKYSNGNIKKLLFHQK
Summary of the method: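 Transient MRTU transfection of HepG2 (GAL4-UAS reporters, exogenous NR-GAL4 chimeras), 24 h dosing. Readout: reporter transcript via RT-PCR + capillary electrophoresis fluorescence. Positive direction vs DMSO baseline.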

[2] = target: Bile acid receptor (Homo sapiens) (UniProt Q96RI1); assay: ATG_FXR_TRANS: Attagene TRANS-FACTORIAL HepG2 Assay for Farnesoid X Receptor (FXR) (AID 2282979; active means hit-call score of the fitted dose curve at least 0.9, where 1 is the maximum;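 further: hits raise reporter mRNA above DMSO so AC50 marks FXR activation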); conditions: HepG2 Attagene TRANS FXR-GAL4 reporter transcription
Bile acid receptor (Homo sapiens), sequence (Q96RI1 whole entry, looked up, the tested form may be a part): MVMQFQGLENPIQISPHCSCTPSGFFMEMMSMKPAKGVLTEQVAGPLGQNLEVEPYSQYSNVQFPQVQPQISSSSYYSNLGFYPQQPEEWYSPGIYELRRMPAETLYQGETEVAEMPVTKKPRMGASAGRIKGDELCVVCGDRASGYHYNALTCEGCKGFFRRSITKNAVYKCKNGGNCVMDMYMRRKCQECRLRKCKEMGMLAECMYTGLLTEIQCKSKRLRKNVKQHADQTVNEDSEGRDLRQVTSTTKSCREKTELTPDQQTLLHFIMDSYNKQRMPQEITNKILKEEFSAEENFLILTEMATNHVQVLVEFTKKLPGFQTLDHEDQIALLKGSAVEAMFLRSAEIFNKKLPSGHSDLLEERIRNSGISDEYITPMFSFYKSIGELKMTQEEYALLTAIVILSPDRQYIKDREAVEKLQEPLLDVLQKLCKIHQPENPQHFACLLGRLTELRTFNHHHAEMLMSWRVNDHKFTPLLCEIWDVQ
Summary of the method: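 After 24 h chemical treatment of transfected HepG2 cells, GAL4-UAS reporter transcripts driven by an exogenous FXR-GAL4 fusion were measured by RT-PCR and capillary electrophoresis. Increases over DMSO were fitted.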

[3] = target: Oxysterols receptor LXR-alpha (Homo sapiens) (UniProt Q13133); assay: ATG_LXRa_TRANS: Attagene TRANS-FACTORIAL HepG2 Assay for human Liver X Receptor alpha (LXRa) (AID 2282980; active means hit-call score of the fitted dose curve at least 0.9, where 1 is the maximum); conditions: HepG2 Attagene TRANS reporter, LXRa transactivation
Oxysterols receptor LXR-alpha (Homo sapiens), sequence (Q13133 whole entry, looked up, the tested form may be a part): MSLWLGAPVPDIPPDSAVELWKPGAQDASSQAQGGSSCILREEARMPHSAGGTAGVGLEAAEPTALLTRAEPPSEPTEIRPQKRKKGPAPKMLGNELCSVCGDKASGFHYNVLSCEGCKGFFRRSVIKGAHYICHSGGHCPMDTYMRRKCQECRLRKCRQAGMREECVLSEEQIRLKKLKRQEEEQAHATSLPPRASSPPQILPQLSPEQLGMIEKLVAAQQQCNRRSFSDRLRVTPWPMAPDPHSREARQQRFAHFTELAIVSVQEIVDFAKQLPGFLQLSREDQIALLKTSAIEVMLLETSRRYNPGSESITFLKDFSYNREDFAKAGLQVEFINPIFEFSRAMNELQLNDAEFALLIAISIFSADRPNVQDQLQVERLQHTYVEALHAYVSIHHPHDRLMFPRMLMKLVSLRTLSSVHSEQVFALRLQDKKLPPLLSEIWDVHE
Summary of the method: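 In this multiplexed TRANS system, compounds act on HepG2 cells carrying GAL4-UAS reporter units and a receptor-GAL4 fusion for 24 h. Induced reporter RNA is amplified, fluorescently labelled and sized by capillary electrophoresis, with DMSO as baseline.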

[4] = target: Oxysterols receptor LXR-beta (Homo sapiens) (UniProt P55055); assay: ATG_LXRb_TRANS: Attagene TRANS-FACTORIAL HepG2 Assay for human Liver X Receptor beta (LXRb) (AID 2282981; active means hit-call score of the fitted dose curve at least 0.9, where 1 is the maximum); conditions: HepG2 Attagene TRANS GAL4-LXRb reporter, mRNA
Oxysterols receptor LXR-beta (Homo sapiens), sequence (P55055 whole entry, looked up, the tested form may be a part): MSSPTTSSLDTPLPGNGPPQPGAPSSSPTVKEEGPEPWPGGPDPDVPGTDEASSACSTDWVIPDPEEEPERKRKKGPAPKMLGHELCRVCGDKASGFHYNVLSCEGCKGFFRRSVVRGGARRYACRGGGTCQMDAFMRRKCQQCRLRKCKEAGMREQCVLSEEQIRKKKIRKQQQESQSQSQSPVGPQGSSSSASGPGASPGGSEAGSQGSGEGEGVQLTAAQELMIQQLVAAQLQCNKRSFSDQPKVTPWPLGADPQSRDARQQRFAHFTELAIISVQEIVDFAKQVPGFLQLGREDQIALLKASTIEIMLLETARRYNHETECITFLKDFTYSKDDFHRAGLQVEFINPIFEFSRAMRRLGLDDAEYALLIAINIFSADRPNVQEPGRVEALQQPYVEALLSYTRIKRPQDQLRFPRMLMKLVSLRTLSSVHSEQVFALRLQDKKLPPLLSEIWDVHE
Summary of the method: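 Gain-of-signal mRNA reporter endpoint, DMSO as negative control. Transiently transfected HepG2 cells carrying the NR-Gal4 chimera and GAL4-UAS reporter units were treated 24 h; transcripts quantified by RT-PCR and capillary electrophoresis fluorescence.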

[5] = target: Hepatocyte nuclear factor 4-alpha (Homo sapiens) (UniProt P41235); assay: ATG_HNF4a_TRANS: Attagene TRANS-FACTORIAL HepG2 Assay for human Hepatocyte Nuclear Factor 4 alpha (HNF4a) (AID 2282982; active means hit-call score of the fitted dose curve at least 0.9, where 1 is the maximum); conditions: HepG2 HNF4a transactivation reporter, mRNA readout
Summary of the method: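 Gain-of-signal mRNA induction, relative to DMSO vehicle, was read after 24 h compound treatment of HepG2 cells bearing transfected GAL4-UAS reporters. Detection used RT-PCR, 6-FAM primer extension and capillary electrophoresis.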

[6] = ATG_M_06_TRANS: Attagene TRANS-FACTORIAL HepG2 Assay for M06 Transcription Factor (Internal Marker) (AID 2282983; active means hit-call score of the fitted dose curve at least 0.9, where 1 is the maximum); conditions: HepG2 Attagene TRANS M06 internal marker reporter
Summary of the method: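 Internal-marker background readout from a multiplexed TRANS reporter system in HepG2; 24 h dosing; mRNA induction quantified by RT-PCR plus capillary electrophoresis fluorescence; DMSO as negative control and baseline.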

[7] = ATG_M_32_TRANS: Attagene TRANS-FACTORIAL HepG2 Assay for M32 Transcription Factor (Internal Marker) (AID 2282984; active means hit-call score of the fitted dose curve at least 0.9, where 1 is the maximum;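 further: transcript level of a background control reporter unit measured by RT-PCR and capillary electrophoresis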); conditions: HepG2 Attagene TRANS M32 internal marker reporter
Summary of the method: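 Capillary electrophoresis of 6-FAM-labelled reporter fragments gives the signal; data fitted for gain over DMSO negative control. Source: HepG2 cells bearing transient multiple reporter transcription units, 24 h exposure.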

[8] = target: Nuclear receptor subfamily 4 group A member 2 (Homo sapiens) (UniProt P43354); assay: ATG_NURR1_TRANS: Attagene TRANS-FACTORIAL HepG2 Assay for human Nuclear Receptor Related Protein 1 (NURR1) (AID 2282985; active means hit-call score of the fitted dose curve at least 0.9, where 1 is the maximum); conditions: HepG2 Attagene TRANS reporter, mRNA readout
Nuclear receptor subfamily 4 group A member 2 (Homo sapiens), sequence (P43354 whole entry, looked up): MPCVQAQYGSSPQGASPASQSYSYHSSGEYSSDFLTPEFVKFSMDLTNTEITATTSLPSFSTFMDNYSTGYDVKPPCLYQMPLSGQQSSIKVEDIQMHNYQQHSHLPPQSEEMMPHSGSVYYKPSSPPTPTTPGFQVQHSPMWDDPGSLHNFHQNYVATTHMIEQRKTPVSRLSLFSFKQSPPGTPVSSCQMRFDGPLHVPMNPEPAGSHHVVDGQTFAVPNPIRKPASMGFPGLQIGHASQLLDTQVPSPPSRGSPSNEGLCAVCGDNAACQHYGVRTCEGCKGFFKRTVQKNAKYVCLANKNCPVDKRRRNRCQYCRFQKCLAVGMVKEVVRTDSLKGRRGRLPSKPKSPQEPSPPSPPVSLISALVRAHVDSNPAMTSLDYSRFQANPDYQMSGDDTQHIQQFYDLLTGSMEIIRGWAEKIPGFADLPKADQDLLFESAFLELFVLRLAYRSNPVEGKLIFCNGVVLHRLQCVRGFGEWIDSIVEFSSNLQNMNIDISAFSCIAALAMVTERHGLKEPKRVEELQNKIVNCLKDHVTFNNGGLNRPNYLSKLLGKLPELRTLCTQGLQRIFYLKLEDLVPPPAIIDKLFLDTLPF
Summary of the method: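 HepG2 / transient MRTU transfection / 24 h compound exposure / RT-PCR + CE fluorescence of reporter mRNA / gain-of-signal vs DMSO.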

[9] = target: Transcriptional activator Myb (Homo sapiens) (UniProt P10242); assay: ATG_Myb_CIS: Attagene CIS-FACTORIAL HepG2 Assay for human Myeloblastosis (Myb) Proto-Oncogene Transcription Factor (AID 2282986); conditions: HepG2 Attagene CIS-FACTORIAL Myb reporter transcription; actives raise or lower the signal
Transcriptional activator Myb (Homo sapiens), sequence (P10242 whole entry, looked up): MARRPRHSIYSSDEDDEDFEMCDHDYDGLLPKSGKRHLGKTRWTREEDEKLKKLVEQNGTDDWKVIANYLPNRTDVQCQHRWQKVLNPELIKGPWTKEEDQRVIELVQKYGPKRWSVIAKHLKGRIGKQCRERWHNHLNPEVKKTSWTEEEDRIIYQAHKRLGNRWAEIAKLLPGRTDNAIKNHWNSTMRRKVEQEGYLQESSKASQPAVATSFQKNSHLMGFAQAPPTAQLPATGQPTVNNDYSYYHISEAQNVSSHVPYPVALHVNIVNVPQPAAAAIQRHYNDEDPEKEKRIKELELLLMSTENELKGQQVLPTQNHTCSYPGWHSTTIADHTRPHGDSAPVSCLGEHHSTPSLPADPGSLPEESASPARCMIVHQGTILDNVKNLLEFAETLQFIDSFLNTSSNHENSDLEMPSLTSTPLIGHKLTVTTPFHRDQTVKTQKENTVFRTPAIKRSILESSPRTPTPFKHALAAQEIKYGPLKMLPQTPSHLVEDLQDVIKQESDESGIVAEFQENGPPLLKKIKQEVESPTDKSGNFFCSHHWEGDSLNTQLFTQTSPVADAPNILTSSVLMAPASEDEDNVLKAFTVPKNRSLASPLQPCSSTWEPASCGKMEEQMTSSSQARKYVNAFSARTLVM
Summary of the method: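 HepG2, transient MRTU transfection (cis-element promoters, endogenous TF activity), 24 h compound exposure. Readout: reporter mRNA via RT-PCR, 6-FAM labeling, HpaI digest, capillary electrophoresis. Gain/loss fit vs DMSO.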

[10] = target: Nuclear respiratory factor 1 (Homo sapiens) (UniProt Q16656); assay: ATG_NRF1_CIS: Attagene CIS-FACTORIAL HepG2 Assay for human Nuclear Respiratory Factor 1 (NRF1) Orphan Gene (AID 2282987); conditions: HepG2 NRF1 cis-element reporter, Attagene multiplex; actives raise or lower the signal
Nuclear respiratory factor 1 (Homo sapiens), sequence (Q16656 whole entry, looked up): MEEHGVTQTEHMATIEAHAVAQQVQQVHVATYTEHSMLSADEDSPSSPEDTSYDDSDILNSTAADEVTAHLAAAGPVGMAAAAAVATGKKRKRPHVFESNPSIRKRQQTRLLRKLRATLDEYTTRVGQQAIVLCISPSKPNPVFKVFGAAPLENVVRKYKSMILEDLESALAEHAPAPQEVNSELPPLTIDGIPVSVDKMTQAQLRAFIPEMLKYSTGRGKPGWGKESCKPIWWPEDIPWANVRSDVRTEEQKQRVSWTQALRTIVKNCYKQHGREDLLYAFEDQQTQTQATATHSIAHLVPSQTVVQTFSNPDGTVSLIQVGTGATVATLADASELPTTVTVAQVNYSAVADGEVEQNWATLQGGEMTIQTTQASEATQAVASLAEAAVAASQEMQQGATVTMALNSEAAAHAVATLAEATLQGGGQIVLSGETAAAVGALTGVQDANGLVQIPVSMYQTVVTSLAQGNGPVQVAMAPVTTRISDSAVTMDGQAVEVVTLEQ
Summary of the method: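 Endogenous NRF1-driven reporter transcription measured in transiently transfected human HepG2 liver cells. Readout: reporter mRNA by RT-PCR and capillary electrophoresis with fluorescence detection, 24 h post-dosing. Gain or loss of signal fitted relative to DMSO baseline.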

[11] = ATG_NFI_CIS: Attagene CIS-FACTORIAL HepG2 Assay for human Nuclear Factor I (NFI) (AID 2282989); conditions: HepG2 cis-regulatory reporter, NFI response element transcription; actives raise or lower the signal
Summary of the method: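 Transfected HepG2 liver cells, exposed 24 h, supplied total RNA for oligo(dT) reverse transcription and reporter-specific PCR. Labelled, HpaI-cut fragments were sized by capillary electrophoresis; DMSO set the baseline for bidirectional fitting.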

[12] = target: Myc proto-oncogene protein (Homo sapiens) (UniProt P01106); assay: ATG_Myc_CIS: Attagene CIS-FACTORIAL HepG2 Assay for human Myelocytomatosis (Myc) Proto-Oncogene Transcription Factor (AID 2282990); conditions: HepG2, Attagene cis-reporter transcription factor activity; actives raise or lower the signal
Myc proto-oncogene protein (Homo sapiens), sequence (P01106 whole entry, looked up): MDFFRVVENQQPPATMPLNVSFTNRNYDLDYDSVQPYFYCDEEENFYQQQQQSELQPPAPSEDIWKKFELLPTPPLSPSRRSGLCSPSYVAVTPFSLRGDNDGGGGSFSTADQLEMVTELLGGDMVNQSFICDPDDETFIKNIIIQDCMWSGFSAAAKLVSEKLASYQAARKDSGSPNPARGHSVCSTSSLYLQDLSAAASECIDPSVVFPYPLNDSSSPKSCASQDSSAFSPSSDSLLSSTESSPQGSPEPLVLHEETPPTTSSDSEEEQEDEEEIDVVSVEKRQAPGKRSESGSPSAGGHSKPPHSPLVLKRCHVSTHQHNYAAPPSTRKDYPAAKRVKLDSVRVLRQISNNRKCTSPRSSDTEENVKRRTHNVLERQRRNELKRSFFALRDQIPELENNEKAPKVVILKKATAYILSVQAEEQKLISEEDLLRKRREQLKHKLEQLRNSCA
Summary of the method: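 Transiently transfected HepG2 cells bearing cis-promoter reporter units for endogenous transcription factors; 24 h exposure. Reporter mRNA measured by RT-PCR, 6-FAM primer extension, HpaI cut and capillary electrophoresis; bidirectional fit relative to DMSO.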

[13] = ATG_NRF2_ARE_CIS: Attagene CIS-FACTORIAL HepG2 Assay for human Nuclear Factor Erythroid 2 Related Factor 2 (NFR2) response to Antioxidant Response Elements (ARE) (AID 2282992); conditions: HepG2 Attagene ARE/NRF2 reporter, transcription factor activity; actives raise or lower the signal
Summary of the method: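 HepG2 cells transiently transfected with multiplexed cis-element reporter constructs, 24 h after chemical dosing; reporter mRNA quantified by RT-PCR, fluorescent primer extension, HpaI digestion and capillary electrophoresis. Bidirectional fit relative to DMSO.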

[14] = target: Cellular tumor antigen p53 (Homo sapiens) (UniProt P04637); assay: ATG_p53_CIS: Attagene CIS-FACTORIAL HepG2 Assay for human p53 Transcription Factor (AID 2282994); conditions: HepG2 p53 cis-element reporter, Attagene mRNA; actives raise or lower the signal
Cellular tumor antigen p53 (Homo sapiens), sequence (P04637 whole entry, looked up): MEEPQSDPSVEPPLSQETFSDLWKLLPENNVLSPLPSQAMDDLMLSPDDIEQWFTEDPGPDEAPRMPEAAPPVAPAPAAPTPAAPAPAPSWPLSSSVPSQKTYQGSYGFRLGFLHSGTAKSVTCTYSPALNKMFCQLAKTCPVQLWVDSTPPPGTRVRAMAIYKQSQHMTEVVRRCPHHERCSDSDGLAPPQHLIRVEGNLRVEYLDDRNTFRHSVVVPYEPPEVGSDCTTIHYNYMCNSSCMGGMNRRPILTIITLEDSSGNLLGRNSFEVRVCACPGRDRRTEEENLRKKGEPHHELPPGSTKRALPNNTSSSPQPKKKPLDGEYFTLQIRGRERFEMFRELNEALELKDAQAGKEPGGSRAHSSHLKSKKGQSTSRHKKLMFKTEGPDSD
Summary of the method: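 HepG2 cells transiently transfected with cis-regulated multiple reporter transcription units, dosed 24 h. Reporter mRNA measured by RT-PCR, 6-FAM primer extension, HpaI digestion and capillary electrophoresis; bidirectional fit relative to DMSO.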

[15] = BSK_3C_TissueFactor: BioMAP Diversity Plus: 3C Assay for Tissue Factor Biomarker Activity (AID 2282997); conditions: BioMAP 3C HUVEC, tissue factor biomarker readout; actives raise or lower the signal
Summary of the method: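 Endothelial monolayers (human umbilical vein, primary) are dosed, incubated 24 h, and assayed for Tissue Factor by ELISA; DMSO serves as negative control for bidirectional fitting.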

[16] = BSK_3C_uPAR: BioMAP Diversity Plus: 3C Assay for Urokinase-type plasminogen activator receptor (uPAR) Biomarker Activity (AID 2282998); conditions: BioMAP 3C HUVEC, uPAR biomarker ELISA; actives raise or lower the signal
Summary of the method: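 In this endothelial cell-based assay, human umbilical vein primary cells were treated with chemicals and harvested at 24 h. uPAR was quantified using ELISA, with gains or losses fitted relative to DMSO controls.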

[17] = BSK_3C_VCAM1: BioMAP Diversity Plus: 3C Assay for Vascular cell adhesion molecule 1 (VCAM1) Biomarker Activity (AID 2282999); conditions: BioMAP 3C HUVEC, VCAM1 ELISA, cytokine-stimulated; actives raise or lower the signal
Summary of the method: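 Human umbilical vein endothelial cells (3C system), biomarker read by ELISA 24 h after dosing; bidirectional fit against DMSO baseline. Cytotoxicity tracked by SRB total-protein staining in parallel cultures at biomarker time.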

[18] = ATG_NF_kB_CIS: Attagene CIS-FACTORIAL HepG2 Assay for human Nuclear Factor Kappa B (NF-kB) (AID 2282991); conditions: HepG2 Attagene cis-factorial NF-kB reporter mRNA; actives raise or lower the signal
Summary of the method: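 Read-out: reporter transcript levels quantified by RT-PCR plus capillary electrophoresis of 6-FAM-labelled, HpaI-cut fragments. Transfected HepG2 cells, 24 h compound exposure, endogenous NF-kB-driven cis element; gain or loss scored versus DMSO.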

[19] = target: Estrogen-related receptor gamma (Homo sapiens) (UniProt P62508); assay: ATG_ERRg_TRANS: Attagene TRANS-FACTORIAL HepG2 Assay for human Estrogen-Related Receptor gamma (ERRg) (AID 2282977; active means hit-call score of the fitted dose curve at least 0.9, where 1 is the maximum;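 further: hits increase reporter signal over DMSO so potencies reflect activators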); conditions: HepG2 Attagene TRANS reporter, ERRg transactivation
Summary of the method: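 Transient HepG2 transfectants, 24 h compound exposure, GAL4-UAS reporter mRNA by RT-PCR/6-FAM labelling/capillary electrophoresis; positive direction vs DMSO.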

[20] = ATG_Oct_MLP_CIS: Attagene CIS-FACTORIAL HepG2 Assay for human Octamer-Binding Transcription Factor (Oct) (AID 2282993); conditions: HepG2 Attagene cis-factorial Oct reporter, mRNA; actives raise or lower the signal
Summary of the method: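 Using HepG2 cells bearing transfected cis-reporter constructs, mRNA induction was read after 24 h by fluorescent RT-PCR and capillary electrophoresis, with DMSO defining baseline for gain- or loss-of-signal fits.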

Measured: AC50

O=C(O)C(F)(F)C(F)(F)C(F)(F)C(F)(F)C(F)(F)C(F)(F)C(F)(F)C(F)(F)F
inactive: [1] | [2] | [3] | [4] | [5] | [6] | [7] | [9] | [10] | [11] | [12] | [14] | [15] | [16] | [17]
active: [2] 151 µM and 219 µM | [8] 38.9 µM and 39.4 µM | [13] 50.9 µM and 35.5 µM and 13 µM | [14] 217 µM | [15] 30 µM and 46 µM | [16] 25 µM and 51.6 µM | [17] 49.5 µM and 30 µM

Cc1ccccc1O
inactive: [1] | [3] | [4] | [9] | [10] | [11] | [12] | [18] | [13] | [14] | [15] | [16] | [17]

Oc1ccc(Cl)cc1Cl
active: [13] 36.3 µM
inactive: [19] | [2] | [3] | [4] | [5] | [6] | [7] | [8] | [9] | [10] | [11] | [12] | [20] | [14] | [15] | [16] | [17]

CCCCCCCCCc1ccc(O)cc1
active: [9] 157 µM | [10] 174 µM | [12] 69 µM | [18] 68.8 µM | [13] 11.1 µM and 26.6 µM and 14.3 µM | [15] 16.1 µM | [16] 15.5 µM | [17] 13.8 µM
inactive: [3] | [4] | [5] | [6] | [7] | [8] | [9] | [10] | [11] | [12] | [18] | [14]

Clc1ccc(C(Cl)(Cl)Cl)cc1
inactive: [1] | [4] | [6] | [7] | [9] | [10] | [11] | [12] | [13] | [14] | [15] | [16] | [17]

CCCN(CCC)N=O
inactive: [4] | [6] | [7] | [9] | [10] | [11] | [12] | [18] | [13] | [14] | [15] | [16] | [17]

c1cc2ccc3cccc4ccc(c1)c2c34
inactive: [4] | [5] | [6] | [7] | [8] | [9] | [10] | [11] | [12] | [18] | [13] | [20] | [14] | [16] | [17]
active: [15] 5.47 µM
